According to PubChem BioAssay (EPA / NIEHS):
Activity calls are given as the source filed them. The calls were made as follows: active = hit-call score of the fitted dose curve at least 0.9, where 1 is the maximum; inactive = score below 0.9.

read-out: Apolipoprotein A-V (APOA5) gene, APOA5 (gene 116519); assay: LTEA_HepaRG_APOA5: Life Technologies and Expression Analysis (LTEA) Assay for Apolipoprotein A-V (APOA5) gene using HepaRG (AID 2283474); conditions: mRNA level, 48 h; actives raise or lower the signal
Procedure, shortened: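 APOA5 transcript levels were quantified by qRT-PCR, normalized to three housekeeping genes, after 48 h chemical treatment of HepaRG cells (8 points, 100 uM maximum, half-log steps, 0.5% DMSO). Curves fitted in both directions against vehicle.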

Row | Compound | AC50 | outcome
1 | CCCCC(O)(Cn1cncn1)c1ccc(Cl)cc1Cl (stereo unspecified) | 65.6 µM (active) | –
2 | CC(C)N1C(=O)c2ccccc2NS1(=O)=O | – | inactive
3 | O=C(Nc1ccccc1-c1ccc(Cl)cc1)c1cccnc1Cl | – | inactive
4 | N#CN=C1SCCN1Cc1ccc(Cl)nc1 | – | inactive
5 | CCNC(=O)NC(=O)C(C#N)=NOC | – | inactive
6 | Cc1c(COC(=O)[C@@H]2[C@H](/C=C(\Cl)C(F)(F)F)C2(C)C)cccc1-c1ccccc1 | – | inactive
7 | C=C(C)CN(CC)c1c([N+](=O)[O-])cc(C(F)(F)F)cc1[N+](=O)[O-] | – | inactive
8 | CC(C)C1(C)N=C(c2ncccc2C(=O)O)NC1=O (stereo unspecified) | – | inactive
9 | CCCC(=NOCC)C1=C(O)CC(CC(C)SCC)CC1=O (stereo unspecified) | – | inactive
10 | O=C1C2CC=CCC2C(=O)N1SC(Cl)(Cl)Cl (stereo unspecified) | – | inactive
11 | COCc1cnc(C2=NC(C)(C(C)C)C(=O)N2)c(C(=O)O)c1 (stereo unspecified) | – | inactive
12 | Cc1nc(N(C)C)nc(OC(=O)N(C)C)c1C | – | inactive
13 | CC(C)N1C(=O)N(c2ccccc2)CSC1=NC(C)(C)C | 81.8 µM (active) | –
14 | Clc1cccc(C(Cl)(Cl)Cl)n1 | – | inactive
15 | CC1(C)CON(Cc2ccccc2Cl)C1=O | – | inactive
16 | CN/C(=N\[N+](=O)[O-])NCc1cnc(Cl)s1 | – | inactive
17 | Cc1ccc(N=CN(C)C=Nc2ccc(C)cc2C)c(C)c1 | – | inactive
18 | CCN(CC)c1nc(C)cc(OP(=S)(OC)OC)n1 | – | inactive

Row | Compound | AC50 | outcome
19 | COCC(C)N(C(=O)CCl)c1c(C)csc1C (stereo unspecified) | – | inactive
20 | CCOc1nc(C(Cl)(Cl)Cl)ns1 | 1.44 µM (active) | –
21 | CCC(C)n1c(=O)[nH]c(C)c(Br)c1=O (stereo unspecified) | – | inactive
22 | Nc1cnn(-c2ccccc2)c(=O)c1Cl | – | inactive
23 | N#Cc1c(Cl)cccc1Cl | – | inactive
24 | CCN(CC)C(=O)C(C)Oc1cccc2ccccc12 (stereo unspecified) | 79.3 µM (active) | –
25 | CC1(C)C(C(=O)OC(C#N)c2cccc(Oc3ccccc3)c2)C1(C)C (stereo unspecified) | – | inactive
26 | CC(C)Nc1nc(Cl)nc(NC(C)C)n1 | – | inactive
27 | N#Cc1c[nH]cc1-c1cccc2c1OC(F)(F)O2 | – | inactive
28 | Cn1c(-c2ccccc2)cc(-c2ccccc2)[n+]1C | 63.8 µM (active) | –
29 | CCCN(CC)CC1COC2(CCC(C(C)(C)C)CC2)O1 (stereo unspecified) | – | inactive
30 | CCNP(=S)(OC)O/C(C)=C/C(=O)OC(C)C (stereo unspecified) | – | inactive
31 | CS(=O)(=O)c1ccc(C(=O)C2C(=O)CCCC2=O)c([N+](=O)[O-])c1 | – | inactive
32 | COP(=S)(OC)Oc1ccc([N+](=O)[O-])c(C)c1 | – | inactive
33 | COC(=O)NC(=S)Nc1ccccc1NC(=S)NC(=O)OC | – | inactive
34 | COc1cc(Cl)c(OC)cc1Cl | – | inactive
35 | CC(C)(C)C(=O)C(Oc1ccc(Cl)cc1)n1cncn1 (stereo unspecified) | – | inactive
36 | CCCCOCN(C(=O)CCl)c1c(CC)cccc1CC | – | inactive
